In PubChem BioAssay (EPA / NIEHS):
Several values for one entry are separate records, joined by “and”; a condition that tells them apart may be missing. Identical values can stand only once. Some compounds were tested as several samples or in several runs, with calls that do not always agree. Activity calls are given as the source filed them. The calls were made as follows: active = hit-call score of the fitted dose curve at least 0.9, where 1 is the maximum; inactive = score below 0.9.

Key:
[1] = ATG_E_Box_CIS: Attagene CIS-FACTORIAL HepG2 Assay for human Enhancer Box (E-box) (AID 2282936); details: HepG2 E-box cis-reporter transcription, actives raise or lower the signal
Procedure, shortened: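 Cells: HepG2 (human liver), transient MRTU transfection. Exposure 24 h. RNA → oligo(dT) RT → PCR → 6-FAM label → HpaI → CE. Activity fitted both directions relative to DMSO.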

[2] = ATG_EGR_CIS: Attagene CIS-FACTORIAL HepG2 Assay for human Early Growth Response 1 (EGR1) (AID 2282938); details: HepG2 Attagene CIS-FACTORIAL EGR reporter mRNA; actives raise or lower the signal
Procedure, shortened: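 Endpoint derived by bidirectional fitting versus DMSO vehicle. Method: cis-promoter reporter units transfected into HepG2, 24 h dosing, RNA isolation, RT-PCR with 6-FAM primer extension and HpaI digestion, then capillary electrophoresis fluorescence detection.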

[3] = ATG_M_19_CIS: Attagene CIS-FACTORIAL HepG2 Assay for M19 Transcription Factor (Internal Marker) (AID 2282939); details: HepG2 Attagene CIS-FACTORIAL M19 internal marker reporter; actives raise or lower the signal
Procedure, shortened: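 In this multiplexed cell assay, transiently transfected HepG2 reporter units report endogenous transcription-factor activity; after 24 hours of treatment, labelled reporter cDNA fragments are quantified by capillary electrophoresis and fitted bidirectionally against DMSO.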

[4] = ATG_Ets_CIS: Attagene CIS-FACTORIAL HepG2 Assay for human Erythroblast Transformation Specific (ETS) (AID 2282941); details: HepG2 ETS cis-reporter transcription, actives raise or lower the signal
Procedure, shortened: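 After transient cis-reporter transfection, HepG2 cells receive test chemical for 24 h. Reporter mRNA levels, measured by RT-PCR and capillary electrophoresis fluorescence, are analysed bidirectionally relative to the DMSO baseline.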

[5] = target: Hepatocyte nuclear factor 3-beta (Homo sapiens) (UniProt Q9Y261); assay: ATG_FoxA2_CIS: Attagene CIS-FACTORIAL HepG2 Assay for human Forkhead box A2 (FOXA2) (AID 2282942); details: HepG2 cis-reporter transcription factor activity, 24 h; actives raise or lower the signal
Procedure, shortened: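 Measured: reporter mRNA induction or loss in HepG2 transiently carrying multiple cis-regulated reporter units, 24 h after dosing. Quantified by RT-PCR plus capillary electrophoresis, normalised to DMSO.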

[6] = ATG_FoxO_CIS: Attagene CIS-FACTORIAL HepG2 Assay for human Forkhead box O (FoxO) (AID 2282943); details: HepG2 Attagene cis-reporter, FoxO element, mRNA; actives raise or lower the signal
Procedure, shortened: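 HepG2, transient MRTU transfection (cis element, endogenous TFs). Dose 24 h. TriZol RNA → oligo(dT) RT → PCR → 6-FAM primer extension → HpaI cut → CE. Gain/loss vs DMSO.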

[7] = ATG_GATA_CIS: Attagene CIS-FACTORIAL HepG2 Assay for human GATA Binding Protein (AID 2282944); details: HepG2 GATA cis-element reporter, Attagene multiplex mRNA; actives raise or lower the signal
Procedure, shortened: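 Measures endogenous transcription factor-driven reporter mRNA in HepG2 cells transiently carrying cis-regulated constructs. 24 h dosing; RNA via oligo(dT) reverse transcription, PCR, HpaI digestion, capillary electrophoresis; fitted relative to DMSO.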

[8] = ATG_GLI_CIS: Attagene CIS-FACTORIAL HepG2 Assay for human Zinc Finger Protein GLI1 (AID 2282945); details: HepG2, Attagene cis-factorial reporter mRNA, GLI element; actives raise or lower the signal
Procedure, shortened: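 Bidirectional curve fits relative to DMSO, using reporter mRNA levels from RT-PCR plus capillary electrophoresis. Cells were HepG2 transiently carrying cis-regulated reporter constructs, harvested 24 h after dosing.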

[9] = ATG_ISRE_CIS: Attagene CIS-FACTORIAL HepG2 Assay for human Interferon Regulatory Factor 1 (IRF1) binding to an Interferon-Stimulated Response Element (ISRE) (AID 2282948); details: HepG2 ISRE cis-reporter (Attagene), mRNA transcription readout; actives raise or lower the signal
Procedure, shortened: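 Quantitation relies on labelled RT-PCR fragments separated by capillary electrophoresis. Human HepG2 cells bearing cis-promoter reporter constructs were treated 24 h; DMSO served as baseline for bidirectional fitting.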

[10] = ATG_M_32_CIS: Attagene CIS-FACTORIAL HepG2 Assay for M32 Transcription Factor (Internal Marker) (AID 2282949); details: HepG2 Attagene cis-factorial M32 reporter, mRNA; actives raise or lower the signal;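 also: background control marker of the multiplexed CIS panel rather than a real target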
Procedure, shortened: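 HepG2 cells transiently transfected with multiplexed cis-regulated reporter units, dosed 24 h. Reporter mRNA quantified by RT-PCR, 6-FAM labelling, HpaI digestion and capillary electrophoresis; bidirectional fit vs DMSO.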

[11] = ATG_M_06_CIS: Attagene CIS-FACTORIAL HepG2 Assay for M06 Transcription Factor (Internal Marker) (AID 2282950); details: HepG2 Attagene CIS-FACTORIAL M06 internal marker reporter; actives raise or lower the signal
Procedure, shortened: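 One of many multiplexed endpoints: HepG2 reporter mRNA after 24 h dosing, detected by RT-PCR and capillary electrophoresis fluorescence; gain or loss of signal analysed against DMSO.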

[12] = target: Hypoxia-inducible factor 1-alpha (Homo sapiens) (UniProt Q16665); assay: ATG_HIF1a_CIS: Attagene CIS-FACTORIAL HepG2 Assay for human Hypoxia Inducible Factor 1 (HIF1A) (AID 2282951); details: HepG2 Attagene cis-factorial HIF1a reporter transcription; actives raise or lower the signal
Procedure, shortened: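 Dosed 24 h, transfected HepG2 cells yielded total RNA whose reporter transcripts were RT-PCR-amplified and sized by capillary electrophoresis using fluorescent labelling; DMSO defined baseline, with gain and loss of signal both fitted.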

[13] = target: Hepatocyte nuclear factor 6 (Homo sapiens) (UniProt Q9UBC0); assay: ATG_HNF6_CIS: Attagene CIS-FACTORIAL HepG2 Assay for human Hepatocyte Nuclear Factor 6 (HNF6) (AID 2282952); details: HepG2 Attagene cis-factorial HNF6 reporter transcription; actives raise or lower the signal
Procedure, shortened: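 HepG2 cells transiently transfected with cis-element-driven multiple reporter transcription units, dosed 24 h; reporter mRNA quantified by RT-PCR, FAM primer extension, HpaI digestion and capillary electrophoresis; bidirectional fit versus DMSO baseline.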

[14] = target: Heat shock factor protein 1 (Homo sapiens) (UniProt Q00613); assay: ATG_HSE_CIS: Attagene CIS-FACTORIAL HepG2 Assay for human Heat Shock Transcription Factor 1 (HSE) (AID 2282953); details: HepG2 HSE cis-reporter, Attagene RNA transcription; actives raise or lower the signal
Procedure, shortened: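 Using HepG2 with transfected cis-driven reporter constructs, compound effects on endogenous factor activity are scored as reporter mRNA change at 24 h. Detection: RT-PCR, HpaI digestion, capillary electrophoresis; bidirectional fitting to DMSO.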

[15] = ATG_MRE_CIS: Attagene CIS-FACTORIAL HepG2 Assay for human Metal Responsive Element (MRE) (AID 2282954); details: HepG2 MRE cis-reporter transcription, Attagene multiplex; actives raise or lower the signal
Procedure, shortened: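 Transient MRTU transfection of HepG2 (FuGene 6); 24 h dosing; total RNA → oligo(dT) RT, PCR, 6-FAM primer extension, HpaI cut, CE. Bidirectional fit vs DMSO.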

[16] = ATG_PBREM_CIS: Attagene CIS-FACTORIAL HepG2 Assay for human Phenobarbital-responsive Enhancer Module (PBREM) (AID 2282955); details: HepG2 PBREM cis-reporter, Attagene multiplexed transcription; actives raise or lower the signal
Procedure, shortened: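 Transfected liver-derived HepG2 cells exposed 24 h; PBREM reporter transcript quantified via RT-PCR and capillary electrophoresis, with activity in either direction referenced to DMSO.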

[17] = target: Paired box protein Pax-6 (Homo sapiens) (UniProt P26367); assay: ATG_Pax6_CIS: Attagene CIS-FACTORIAL HepG2 Assay for human Paired Box 6 (PAX6) (AID 2282956); details: HepG2 CIS-FACTORIAL PAX6 reporter transcription, RNA readout; actives raise or lower the signal
Procedure, shortened: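 After twenty-four hours of chemical exposure, transfected HepG2 cells are harvested for RNA. Cis-promoter reporter transcripts are amplified, fluorescently labelled and sized by capillary electrophoresis, with gain and loss of signal scored against DMSO.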

[18] = ATG_ERE_CIS: Attagene CIS-FACTORIAL HepG2 Assay for Estrogen Response Element (ERE) (AID 2282940); details: HepG2 ERE cis-reporter, Attagene RNA transcript; actives raise or lower the signal
Procedure, shortened: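 Measuring endogenous transcription factor output, the assay doses transfected HepG2 cells for 24 hours and quantifies reporter transcripts by fluorescent RT-PCR and capillary electrophoresis, with DMSO as baseline.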

[19] = ATG_GRE_CIS: Attagene CIS-FACTORIAL HepG2 Assay for human Glucocorticoid Response Elements (GRE) (AID 2282947); details: HepG2 GRE cis-reporter, Attagene multiplex mRNA; actives raise or lower the signal
Procedure, shortened: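 Transient MRTU transfection of human HepG2 liver cells; cis-regulated reporters report endogenous factors. 24 h dosing → RNA isolation → RT-PCR → 6-FAM primer extension → HpaI cut → CE fragment analysis. Bidirectional fit, DMSO negative control.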

Measured: AC50

Sequence of Hepatocyte nuclear factor 3-beta (Homo sapiens) (Q9Y261 whole entry, looked up): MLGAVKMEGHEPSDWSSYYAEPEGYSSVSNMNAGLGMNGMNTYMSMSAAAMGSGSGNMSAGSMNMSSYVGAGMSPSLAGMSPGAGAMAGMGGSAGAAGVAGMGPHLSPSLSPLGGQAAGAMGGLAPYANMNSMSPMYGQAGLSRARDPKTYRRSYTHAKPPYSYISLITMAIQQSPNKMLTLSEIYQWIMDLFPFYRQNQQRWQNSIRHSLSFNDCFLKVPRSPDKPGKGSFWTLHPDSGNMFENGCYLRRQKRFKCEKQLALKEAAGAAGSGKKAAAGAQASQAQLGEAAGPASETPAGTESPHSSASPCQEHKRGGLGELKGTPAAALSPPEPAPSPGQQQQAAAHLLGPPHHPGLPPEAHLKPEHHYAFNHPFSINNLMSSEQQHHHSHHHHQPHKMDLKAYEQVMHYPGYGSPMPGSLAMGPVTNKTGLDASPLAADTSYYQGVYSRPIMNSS
Sequence of Hepatocyte nuclear factor 6 (Homo sapiens) (Q9UBC0 whole entry, looked up): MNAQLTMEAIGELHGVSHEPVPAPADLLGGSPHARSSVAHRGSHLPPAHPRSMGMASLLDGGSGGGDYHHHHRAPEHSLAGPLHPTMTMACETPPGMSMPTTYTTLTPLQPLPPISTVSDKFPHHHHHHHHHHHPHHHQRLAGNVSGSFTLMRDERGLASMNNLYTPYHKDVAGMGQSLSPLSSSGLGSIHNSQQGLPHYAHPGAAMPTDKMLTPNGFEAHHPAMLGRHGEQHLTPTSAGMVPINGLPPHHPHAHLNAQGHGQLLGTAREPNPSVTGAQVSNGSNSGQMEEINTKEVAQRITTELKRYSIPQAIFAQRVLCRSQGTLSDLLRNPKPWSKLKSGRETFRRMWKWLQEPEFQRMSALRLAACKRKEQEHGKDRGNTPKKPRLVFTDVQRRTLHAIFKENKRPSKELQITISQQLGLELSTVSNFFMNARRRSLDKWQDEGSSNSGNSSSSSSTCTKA
Sequence of Heat shock factor protein 1 (Homo sapiens) (Q00613 whole entry, looked up): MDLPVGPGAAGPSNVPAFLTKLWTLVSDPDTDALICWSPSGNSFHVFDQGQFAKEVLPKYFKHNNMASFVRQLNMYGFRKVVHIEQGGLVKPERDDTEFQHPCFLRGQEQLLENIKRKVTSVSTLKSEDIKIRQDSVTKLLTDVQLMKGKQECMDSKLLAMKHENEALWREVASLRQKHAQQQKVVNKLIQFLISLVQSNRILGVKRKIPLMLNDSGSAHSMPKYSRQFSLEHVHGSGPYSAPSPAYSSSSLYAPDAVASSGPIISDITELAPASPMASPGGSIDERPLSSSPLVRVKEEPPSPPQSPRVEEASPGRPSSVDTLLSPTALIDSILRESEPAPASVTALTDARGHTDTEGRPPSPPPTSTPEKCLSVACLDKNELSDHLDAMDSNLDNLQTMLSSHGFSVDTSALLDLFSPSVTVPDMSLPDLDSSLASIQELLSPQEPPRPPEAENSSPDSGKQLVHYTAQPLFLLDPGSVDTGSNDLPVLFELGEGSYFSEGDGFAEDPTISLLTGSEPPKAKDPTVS
Sequence of Hypoxia-inducible factor 1-alpha (Homo sapiens) (Q16665 whole entry, looked up): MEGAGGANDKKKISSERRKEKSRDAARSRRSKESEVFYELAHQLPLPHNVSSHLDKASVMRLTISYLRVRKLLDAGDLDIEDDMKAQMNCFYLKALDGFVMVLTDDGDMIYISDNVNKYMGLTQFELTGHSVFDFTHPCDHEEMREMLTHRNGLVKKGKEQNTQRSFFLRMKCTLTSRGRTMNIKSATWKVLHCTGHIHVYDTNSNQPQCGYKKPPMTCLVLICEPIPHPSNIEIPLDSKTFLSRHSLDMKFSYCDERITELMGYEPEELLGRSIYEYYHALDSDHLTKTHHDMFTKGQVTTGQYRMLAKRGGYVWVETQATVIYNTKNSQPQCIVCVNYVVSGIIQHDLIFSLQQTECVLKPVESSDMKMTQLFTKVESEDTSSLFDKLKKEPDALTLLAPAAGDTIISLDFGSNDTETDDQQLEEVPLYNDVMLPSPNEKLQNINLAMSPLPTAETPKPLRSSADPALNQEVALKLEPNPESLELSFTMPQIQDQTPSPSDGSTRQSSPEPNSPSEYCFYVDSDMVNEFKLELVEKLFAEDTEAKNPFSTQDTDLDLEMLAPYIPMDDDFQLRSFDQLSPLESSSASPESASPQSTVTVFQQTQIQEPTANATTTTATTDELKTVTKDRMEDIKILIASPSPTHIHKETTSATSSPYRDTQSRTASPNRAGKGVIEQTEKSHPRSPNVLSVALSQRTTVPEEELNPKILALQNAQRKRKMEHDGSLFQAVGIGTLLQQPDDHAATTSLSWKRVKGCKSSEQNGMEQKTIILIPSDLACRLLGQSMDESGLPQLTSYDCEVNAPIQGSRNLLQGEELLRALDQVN
Sequence of Paired box protein Pax-6 (Homo sapiens) (P26367 whole entry, looked up): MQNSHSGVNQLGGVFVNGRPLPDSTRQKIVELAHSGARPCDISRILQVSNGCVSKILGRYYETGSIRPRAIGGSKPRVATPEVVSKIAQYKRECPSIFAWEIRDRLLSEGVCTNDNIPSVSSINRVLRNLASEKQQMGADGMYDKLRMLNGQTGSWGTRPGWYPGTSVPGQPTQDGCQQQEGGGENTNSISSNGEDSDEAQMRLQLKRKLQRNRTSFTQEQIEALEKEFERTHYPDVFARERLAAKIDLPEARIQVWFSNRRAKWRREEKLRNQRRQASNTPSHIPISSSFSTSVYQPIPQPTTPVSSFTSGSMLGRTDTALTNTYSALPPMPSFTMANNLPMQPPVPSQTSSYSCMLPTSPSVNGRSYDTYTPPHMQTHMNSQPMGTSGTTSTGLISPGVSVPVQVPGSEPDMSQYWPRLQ

CCNc1nc(NC(C)C)nc(SC)n1
not listed: [18] | [19]
inactive: all other assays above

O=S(=O)(O)C(F)(F)C(F)(F)C(F)(F)C(F)(F)F
inactive: all assays above

Cc1ccccc1[N+](=O)[O-]
not listed: [14]
inactive: all other assays above

CO/C=C(/C(=O)OC)c1ccccc1COc1cccc(C(F)(F)F)n1
active: [2] 28.8 µM | [15] 44.3 µM | [17] 31.9 µM
not listed: [19]
inactive: all other assays above

N#Cc1ccc(N(CC(N)=O)CC(F)(F)F)cc1C(F)(F)F
active: [2] 25.3 µM
not listed: [16] | [19]
inactive: all other assays above

Oc1ccc(Cl)cc1Cl
active: [18] 75.9 µM
inactive: all other assays above

O=S(=O)(O)C(F)(F)C(F)(F)C(F)(F)C(F)(F)C(F)(F)C(F)(F)F
active: [18] 100 µM and 150 µM
inactive: [1] | [2] | [3] | [18] | [4] | [5] | [6] | [7] | [8] | [19] | [9] | [10] | [11] | [12] | [13] | [14] | [15] | [16] | [17]
